Measurements taken from PubChem BioAssay (EPA / NIEHS).
Records with an inconclusive call do not appear. Where a structure was tested more than once in an assay, its records may differ in their call. Calls of active or inactive are those of the source. How the source made its calls: active means hit-call score of the fitted dose curve at least 0.9, where 1 is the maximum; inconclusive means response in the unintended direction; inactive means score below 0.9.

read-out: xenobiotic metabolism (CYP1A1), CYP1A1 (gene 1543); experiment: CLD_CYP1A1_24hr: CellzDirect (CLD) Gene Expression Assay for xenobiotic metabolism (CYP1A1) at 24 hours (AID 2283673)
Experimental: CLD_24hr is a cell-based, multiplexed-readout assay that uses hepatocyte, a human liver primary cell, with measurements taken at 24 hours after chemical dosing in a 96-well plate.CLD_CYP1A1_24hr is one of 16 assay component(s) measured or calculated from the CLD_24hr assay. It is designed to make measurements of mRNA induction, a form of inducible reporter, as detected with chemiluminescence signals by Quantitative Nuclease Protection Assay (qNPA) technology.Data from the assay component CLD_CYP1A1_24hr was analyzed at the endpoint, CLD_CYP1A1_24hr, in the positive analysis fitting direction relative to DMSO as the negative control and baseline of activity. Using a type of inducible reporter, gain-of-signal activity can be used to understand changes in the reporter gene as they relate to the gene CYP1A1. Furthermore, this assay endpoint can be referred to as a primary readout. To generalize the intended target to other relatable targets, this assay endpoint is annotated to the cyp intended target family, where subfamily is xenobiotic metabolism.
Human hepatocyte cultures were treated daily for two consecutive days with fresh dosing solutions containing appropriate concentrations of the 320 ToxCast chemicals (chemical identities were blinded to CellzDirect and other ToxCast collaborators), vehicle control (0.2% DMSO), and positive control inducers as summarized in Table 1. Due to the large number of treatment groups and chemicals examined, the ToxCast chemicals were divided into two groups (spanning two independent cultures of hepatocytes from separate donor preparations (Hu778: ToxCast plates 1 and 2; Hu776: ToxCast plates 3 and 4). Each preparation of human hepatocyte cultures was treated with respective vehicle control, medium only control, set of six positive controls/reference chemicals for the five hepatic receptor pathways, and a subset of eight of the ToxCast chemicals (indoxacarb, pyrithiobac-sodium, norflurazon, cyhalofop-butyl, methomyl, thiram, acetochlor, and propiconazole). These replicate data, coupled with internal replicates designed within the blinded ToxCast chemical library, provided additional data to evaluate interindividual differences between hepatocyte preparations and their potential impact on chemical profiles.Cell morphology and integrity were evaluated using phase-contrast microscopy as an indicator of hepatocyte cell health (Tyson & Green, 1987). Cultures for each treatment group (i.e., media, vehicle [0.2% DMSO], positive control inducers [multiple concentrations], and the ToxCast chemicals [multiple concentrations]) were observed and cell morphology was assessed relative to vehicle control cultures at each harvest time point (0, 6, 24, or 48 h). […] Images were evaluated at the conclusion of the study to assess changes in cell integrity and account for the effects of chemical exposure on uncharacteristic changes in concentration-dependent gene expression profiles. The results from these determinations of apparent cytotoxicity were annotated (yes/no) alongside the corresponding qNPA data for reference.At the conclusion of each treatment period, hepatocyte cultures (96-well) were washed with 1 volume of HBSS, lysed by addition of 25 ul ArrayPlate lysis buffer (HTG, Tucson, AZ), and 70 ul/well of Denaturation Oil, denatured by incubation at 95C for 10 min, and frozen at approximately -70C until analysis by nuclease protection assay (qNPA) (Roberts et al., 2007). For qNPA analysis, cell lysates were thawed at 50C for approximately 30 min, qNPA probes were added, and samples were incubated at 95C for 10 min to begin the detection process by denaturing the target RNA, dissociating the duplexes and secondary structure hybridization. At the conclusion of the hybridization period, S1 nuclease reagent was added to each sample to digest all nonprotected nucleotides at 50C for 60-90 min. […]

Question: How did the outcome turn out when CCON=C(CC)C1=C(O)CC(c2c(C)cc(C)cc2C)CC1=O (stereo not given) was run?
Answer: The outcome was “inactive”.

Question: CCc1nn(C)c(C(=O)NCc2ccc(C(C)(C)C)cc2)c1Cl was tested. Which AC50 did it give?
Answer: The AC50 was 7.44 µM (active).

Question: OC(c1ccc(Cl)cc1)(c1cncnc1)c1ccccc1Cl (stereo not given) was tested. Which AC50 did it give?
Answer: Its AC50 is 7.86 µM (active).

Question: C=CCC1=C(C)C(OC(=O)C2C(C=C(C)C)C2(C)C)CC1=O (stereo not given) was tested. Which outcome did it give?
Answer: Its outcome is “inactive”.

Question: With Cc1cc(Cl)ccc1OCC(=O)O as the molecule, how does the outcome read?
Answer: Its outcome is “inactive”.

Question: How did the AC50 turn out when O=C(O)c1nc(Cl)ccc1Cl was run?
Answer: The AC50 was 7.87 µM (active).

Question: Oc1ccccc1-c1ccccc1 was tested. Which AC50 did it give?
Answer: Its AC50 is 35.9 µM (active).

Question: O=C(O)COc1nc(Cl)c(Cl)cc1Cl was tested. Which outcome did it give?
Answer: The outcome was “inactive”.

Question: For N#Cc1cc(Br)c(O)c(Br)c1, which AC50 is on record?
Answer: Its AC50 is 20 µM (active).

Question: How did the AC50 turn out when CN(C)C(=S)SSC(=S)N(C)C was run?
Answer: The AC50 was 35 µM (active).

Question: How did the AC50 turn out when CCCCOC(=O)c1ccccc1C(=O)OCCCC was run?
Answer: The AC50 was 4.22 µM (active).

Question: What about the outcome of the same molecule?
Answer: The outcome was “inactive”.

Question: How did the AC50 turn out when CCCC1COC(Cn2cncn2)(c2ccc(Cl)cc2Cl)O1 (stereo not given) was run?
Answer: Its AC50 is 6.46 µM (active).

Question: Which AC50 does the source give for CCOP(=S)(OCC)SCn1c(=O)oc2cc(Cl)ccc21 here?
Answer: Its AC50 is 5.28 µM (active).

Question: How did the AC50 turn out when CC(C)(C)c1ccc(CSc2cnn(C(C)(C)C)c(=O)c2Cl)cc1 was run?
Answer: The AC50 was 20 µM (active).

Question: With COc1ccc(C(c2ccc(OC)cc2)C(Cl)(Cl)Cl)cc1 as the molecule, how does the outcome read?
Answer: Its outcome is “inactive”.

Question: With CC1=C(C(=O)Nc2ccccc2)SCCO1 as the molecule, how does the AC50 read?
Answer: The AC50 was 20 µM (active).

Question: How did the outcome turn out when COP(N)(=O)SC (stereo not given) was run?
Answer: Its outcome is “inactive”.

Question: With COC(=O)c1ccccc1C(=O)OC as the molecule, how does the outcome read?
Answer: The outcome was “inactive”.

Question: CCOC(=O)C(Cl)Cc1cc(-n2nc(C)n(C(F)F)c2=O)c(F)cc1Cl (stereo not given) was tested. Which AC50 did it give?
Answer: The AC50 was 0.39 µM (active).

Question: Which results are given for COc1nc(C)nc(NC(=O)NS(=O)(=O)c2ccccc2CCC(F)(F)F)n1?
Answer: outcome: inactive; AC50: 20 µM (active)

Question: Which AC50 does the source give for C=CC1(C)OC(=O)N(c2cc(Cl)cc(Cl)c2)C1=O (stereo not given) here?
Answer: The AC50 was 0.317 µM (active).

Question: For COC(=O)N(OC)c1ccccc1COc1ccn(-c2ccc(Cl)cc2)n1, which AC50 is on record?
Answer: The AC50 was 1.9 µM (active).

Question: For N#Cc1nn(-c2c(Cl)cc(C(F)(F)F)cc2Cl)c(N)c1S(=O)C(F)(F)F (stereo not given), which outcome is on record?
Answer: Its outcome is “inactive”.

Question: For CCCN(CCC)c1c([N+](=O)[O-])cc(S(N)(=O)=O)cc1[N+](=O)[O-], which AC50 is on record?
Answer: The AC50 was 4.81 µM (active).

Question: C=CCC1=C(C)[C@@H](OC(=O)[C@@H]2[C@@H](C=C(C)C)C2(C)C)CC1=O was tested. Which outcome did it give?
Answer: Its outcome is “inactive”.

Question: COC(=O)C(C)Oc1ccc(Oc2ccc(Cl)cc2Cl)cc1 (stereo not given) was tested. Which outcome did it give?
Answer: The outcome was “inactive”.

Question: Which AC50 does the source give for Cc1ccc(-c2c(Cl)nc(C#N)n2S(=O)(=O)N(C)C)cc1 here?
Answer: The AC50 was 8.2 µM (active).

Question: How did the AC50 turn out when N#CC(CCc1ccc(Cl)cc1)(Cn1cncn1)c1ccccc1 (stereo not given) was run?
Answer: Its AC50 is 2.64 µM (active).

Question: CC1COC(Cn2cncn2)(c2ccc(Oc3ccc(Cl)cc3)cc2Cl)O1 (stereo not given) was tested. Which AC50 did it give?
Answer: The AC50 was 1.94 µM (active).

Question: Fc1ccc(Oc2ccnc3cc(Cl)cc(Cl)c23)cc1 was tested. Which AC50 did it give?
Answer: Its AC50 is 2.49 µM (active).

Question: How did the outcome turn out when CC(Oc1ccc(Cl)cc1Cl)C(=O)O (stereo not given) was run?
Answer: Its outcome is “inactive”.

Question: For CCCCNC(=O)n1c(NC(=O)OC)nc2ccccc21, which AC50 is on record?
Answer: Its AC50 is 20 µM (active).

Question: Which outcome does the source give for CC(C)C1(C)N=C(c2nc3ccccc3cc2C(=O)O)NC1=O (stereo not given) here?
Answer: The outcome was “inactive”.

Question: For CS/C(C)=N/OC(=O)N(C)SN(C)C(=O)O/N=C(\C)SC, which outcome is on record?
Answer: Its outcome is “inactive”.

Question: How did the AC50 turn out when CC(C)Oc1cc(-n2nc(C(C)(C)C)oc2=O)c(Cl)cc1Cl was run?
Answer: The AC50 was 4.05 µM (active).

Question: COc1nc(NC(C)C)nc(NC(C)C)n1 was tested. Which AC50 did it give?
Answer: Its AC50 is 3.47 µM (active).

Question: For CCCCNC(=O)OCC#CI, which outcome is on record?
Answer: Its outcome is “inactive”.

Question: How did the AC50 turn out when O=C(Nc1ccccc1)Nc1ccnc(Cl)c1 was run?
Answer: Its AC50 is 10.4 µM (active).
